Laboratory results: PubChem BioAssay AID432 (Sanford-Burnham Center for Chemical Genomics, 2006)
Among all 64,000 compounds or so, about 15 (0.02%) were called active. No rule for the calls is given here. These entries were drawn from the full list. Measured potencies and affinities stand elsewhere.

Target: Bcl-2-related protein A1 (Mus musculus) (UniProt Q07440)
Test: displacement of Bid BH3 peptide from Bfl-1 – biochemical, fluorescence polarization, FITC-Bid, mouse, primary screen (AID 432)
Details: at 20 µM, hits give high values

Bcl-2-related protein A1 (Mus musculus), sequence (Q07440 whole entry, looked up): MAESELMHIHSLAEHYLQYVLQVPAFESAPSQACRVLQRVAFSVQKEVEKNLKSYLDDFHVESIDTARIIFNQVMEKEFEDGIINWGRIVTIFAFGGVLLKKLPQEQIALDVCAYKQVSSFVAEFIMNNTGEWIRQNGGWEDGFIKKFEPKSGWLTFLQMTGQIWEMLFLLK

displacement, inactive:
O=C(CN1C(=O)CC(c2ccco2)Sc2ccccc21)NCC1CCCO1 (stereo unspecified) -4.3%, CCCN1CCN(C(=O)Cn2cccc2C(=O)c2ccccc2)CC1 -2.4%, COC(=O)CCC(=O)Nc1ccc(NC(C)=O)cc1 0.3%, COc1ccc(S(=O)(=O)n2nc(-c3cc(OC)c(OC)c(OC)c3)cc2N)cc1OC 3.4%, COc1ccc(OC)c(S(=O)(=O)n2nc(-c3ccccc3)cc2N)c1 -0.3%, CC(C)(C)Sc1nc(O)cc(=O)[nH]1 -4.4%, CN(c1ccccc1)S(=O)(=O)c1cc(C(=O)N2CCN(c3ccccn3)CC2)ccc1Cl -4.6%, CC1CN(C(=O)c2ccc(C(=O)c3ccccc3)cc2)CC(C)O1 (stereo unspecified) -0.8%, O=C1CC2CS(=O)(=O)CC2N1C1CCCCC1 (stereo unspecified) 2%, CCN(CC)S(=O)(=O)c1ccc(Cl)c(C(=O)NCC2CCCO2)c1 (stereo unspecified) -6.5%, COc1cccc(-c2nc(-c3ccccc3)no2)c1 -9.1%, COc1cc(OC)cc(-c2nc(-c3cc4cc(C)ccc4nc3OC)no2)c1 -2%, COc1nc(-c2ccccc2)ccc1-c1noc(-c2ccc(F)cc2)n1 -1.8%, COc1ccc(-c2ccc(-c3noc(-c4ccccc4)n3)c(OC)n2)cc1 -44.4%, COCCNC(=O)C(c1ccccc1)N(Cc1cccs1)C(=O)Cn1nnc2ccccc21 (stereo unspecified) 4.1%, CCCCCOc1ccc(C(=O)NC(CCC)C(=O)O)cc1 (stereo unspecified) 0.1%, CCCn1nnc(NCc2ccc(OCc3cccs3)c(OC)c2)n1 1.2%, CCCNC(=O)Nc1cc(C)on1 -15.6%, N#Cc1cc2c(nc1SCC1COc3ccccc3O1)CCC2 (stereo unspecified) -4.2%, O=C(CC(c1ccccc1O)N1CCCCC1)N1CCCCC1 (stereo unspecified) -9.2%, COc1ccccc1-n1cnnc1SC1CCOC1=O (stereo unspecified) -0.5%, O=C(CSc1nnnn1C1CCCCC1)Nc1cccc(NC(=O)c2ccco2)c1 6.6%, Cc1c(C(=O)NCc2cccnc2)oc2c1C(=O)CC(C)(C)C2 -2.3%, CCCc1[nH]nc2c1C(CCc1ccccc1)C(C#N)=C(N)O2 (stereo unspecified) -3.6%, Cc1nc(SCC(=O)NCC2CCCO2)c2oc3ccccc3c2n1 (stereo unspecified) -3.4%, CC(C)(O)c1nnn(-c2ccccc2)c1C(F)(F)F -3%, COc1cccc(CNCC(=O)N2C(C)CCCC2C)c1 (stereo unspecified) -0.5%, CNC(=O)c1cc2ccc(OC)cc2oc1=O -6.1%, O=C1CCc2cc(S(=O)(=O)N3CCC(C(=O)NC4CCCc5ccccc54)CC3)ccc2N1 (stereo unspecified) -5.6%, Cc1csc(-c2cnn(-c3ccccc3)c2NC(=O)c2ccccc2)n1 -3.3%, COc1cccc(-c2nn(C)c3sc(C(=O)NCc4ccccn4)cc23)c1 3.4%, COC(=O)c1ccc(NC(=O)C2C3C=CC(O3)C2C(=O)O)cc1 (stereo unspecified) 1.3%, Cc1cccc(-n2c(SCC(=O)N3CCCC3)nnc2-c2ccccn2)c1C -5.2%, CCC/C(O)=C1\C(=O)CC(C)(C)CC1=NCCO 2.8%, O=S(=O)(c1ccc(Br)s1)n1cccn1 -3.1%, O=C(Nc1nncs1)C1COc2ccccc2O1 (stereo unspecified) -5%, O=C(NC(NCCCN1CCOCC1)(C(F)(F)F)C(F)(F)F)C1CCCCC1 -1.1%, Cc1nc(NCCN2CCOCC2)c2nnn(Cc3c(F)cccc3Cl)c2n1 -1.3%, CCOC(=O)/C(C#N)=C(\N)C(C)C(=O)Nc1ccccn1 (stereo unspecified) -3.2%, CCOC(=O)CNC(=O)CSc1nc2cccnc2n1C1CCCCC1 -8.1%, Cn1c(NC(=O)c2cc(Br)ccc2Cl)cc(=O)n(C)c1=O -6.3%
